Measurements as given in PubChem BioAssay AID504834 (National Center for Advancing Translational Sciences (NCATS), 2011).
“And” between values parts separate entries of the source, which are not always exact repeats. Equal values may be shown once. Among all 320,000 compounds or so, about 22,000 (6.9%) were called active. Another 27% or so got no clear call; they are omitted. The call rests on the fitted dose curve; in most records, active means well fitted inhibition curve with a large enough effect; inconclusive means small, poorly fitted or top-dose-only effect, or another doubt; inactive means no such curve, though single readings can be large or run the other way. Shown is part of a subset that was picked to be rich in actives. More than one record can exist for a structure, and the calls need not agree.

Test: Primary qHTS for delayed death inhibitors of the malarial parasite plastid, 96 hour incubation
Conditions: P. falciparum luciferase reporter growth; series mostly up to 28.7 µM; activity change, negative = inhibition: at the top concentration
Procedure, shortened: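 Delayed-death screen, second-generation endpoint: infected erythrocytes, 2% hematocrit, 0.05% parasitemia final; 96 hours at 37 C, 5% CO2; luciferase detection reagent; luminescence decrease equals reduced growth.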
On the % scale 0 is the no-effect control and ±100 the full control effect; potency means the concentration at half of the fitted maximal effect.

Row | Structure (SMILES) | activity change, negative = inhibition | Potency
1 | NCC(O)c1ccc(O)cc1 (stereo not drawn) | – | inactive and 4.26 µM (active)
2 | Cc1ccsc1-c1cc(C(=O)O)c2c(ccc3ccccc32)n1 | 42.5% (inactive) | –
3 | COCC(=O)Nc1c(C(=O)N2CCCC2)oc2ccccc12 | -7.27% (inactive) | –
4 | COc1ccc(Cl)cc1S(=O)(=O)Nc1cccc(C(=O)O)c1 | – | 10.4 µM (active)
5 | CN(C)S(=O)(=O)c1ccc(N2CCCC2)c(C(=O)Nc2cccc(F)c2)c1 | 86.2% (inactive) | –
6 | Cc1ccc(Oc2nc(-c3ccccn3)nc3ccccc23)cc1 | – | 5.86 µM (active)
7 | Cc1cc2c(cc1S(=O)(=O)NCc1ccc(Cl)cc1)OCC(=O)N2 | -23.1% (inactive) | –
8 | CCS(=O)(=O)NCCc1ccc(OC)c(OC)c1 | 7.66% (inactive) | –
9 | COc1ccc(C(CC(=O)Nc2ccc(C)cc2)NC(=O)C(F)(F)F)cc1 (stereo not drawn) | 22.6% (inactive) | –
10 | O=C(NNC(=O)c1ccccc1[N+](=O)[O-])Nc1ccccc1C(F)(F)F | – | 11.7 µM (active)
11 | CCN(CC)CCCNC(=O)c1cc2c(=O)[nH]c3ccc(C)cc3c2s1 | 26.3% (inactive) | –
12 | Cc1cc(C)c2c(-n3cccc3)c(C(=O)NNS(=O)(=O)c3ccc(F)cc3)sc2n1 | 50.7% (inactive) | –
13 | Cc1cnc(NC(=O)CSc2c(Cl)cccc2Cl)s1 | – | 10.4 µM (active)
14 | CC(C)NC(=O)COCc1cc(-c2ccc3c(c2)OCO3)on1 | -15.2% (inactive) | –
15 | CS(=O)(=O)N1CCN(C(=O)c2cc3ccccc3oc2=O)CC1 | -19.7% (inactive) | –
16 | COc1ccc(N=Nc2c(-c3ccc(OC)cc3)[nH]oc2=O)cc1 | 12.5% (inactive) | –
17 | O=C(CN1CCN(c2ccccc2)CC1)Nc1ccc(F)cc1 | 10.7% (inactive) | –
18 | O=C(Nc1cc(C(F)(F)F)ccc1Cl)c1cc(C2CC2)on1 | -29.2% (inactive) | –
19 | COc1ccc(CCNC(=O)CCn2c(=O)oc3ccccc32)cc1OC | -20.2% (inactive) | –
20 | Cn1cc(S(=O)(=O)Nc2ccc(Cl)cc2Cl)c(=O)n(C)c1=O | -1.94% (inactive) | –
21 | Cc1c(Cl)cccc1NC(=O)[C@@]1(CC(=O)O)CC(/C=C/c2ccccc2)=NO1 | 12.7% (inactive) | –
22 | C[N+]1(C)CCOC(O)(c2ccc(-c3ccc(C4(O)C[N+](C)(C)CCO4)cc3)cc2)C1 (stereo not drawn) | – | 5.86 µM (active)
23 | COc1ccc(C(=O)Nc2sc(C)c(C)c2CN2CCOCC2)cc1 | 48.4% (inactive) | –

Row | Structure (SMILES) | activity change, negative = inhibition | Potency
24 | CCOC(=O)C(C)n1cnc2c(nnn2-c2cccc(OC)c2)c1=O (stereo not drawn) | -28.3% (inactive) | –
25 | COc1ccccc1-n1c(SCC(=O)Nc2cccc(C(=O)O)c2)nnc1-c1ccccc1O | 22.7% (inactive) | –
26 | COc1ccc(CNC(=O)C(C)n2nc(C)c3c(C)n(-c4ccccc4)nc3c2=O)c(OC)c1 (stereo not drawn) | – | 10.4 µM (active)
27 | Cc1nn(-c2ccccc2)c(C)c1C(=O)OCC(=O)NC(=O)NC1CCCCC1 | 5.23% (inactive) | –
28 | CCC1(C(=O)c2ccccc2)C(c2cccc([N+](=O)[O-])c2)C1(C(=O)OC)C(=O)OC (stereo not drawn) | – | 13.1 µM (active)
29 | COc1ccccc1CNC(=O)COC(=O)c1sc(C)nc1C | 7.8% (inactive) | –
30 | COc1ccc2nc(/N=C(\N)NC(=O)Nc3ccccc3)nc(C)c2c1 | -14% (inactive) | –
31 | Cc1ccc(CSc2nsc(C)c2C#N)cc1 | 15.2% (inactive) | –
32 | COc1ccc(NC(=O)Nc2ccc3nsnc3c2)cc1 | 57.4% (inactive) | –
33 | Cc1oc2cc(Br)c(O)c(Br)c2c1C(=O)c1ccccc1 | 14.3% (inactive) | –
34 | Cc1cc(C)cc(NC(=S)NC2CC3CCCC(C2)N3Cc2cccs2)c1 (stereo not drawn) | – | 2.33 µM (active)
35 | Cc1ccc(C(=O)OCC(=O)NC(=O)Cc2ccccc2)c(O)c1 | -1.22% (inactive) | –
36 | CCOc1ccc(NC(=O)c2ccc(NC(=O)C3CCCO3)cc2)cc1 (stereo not drawn) | -3.52% (inactive) | –
37 | COc1ccc(-c2n[nH]c(C)c2-c2ccccc2OC)c(O)c1 | – | 11.7 µM (active)
38 | O=C(Nc1cccnc1)c1cccc(S(=O)(=O)N2CCCC2)c1 | 22.3% (inactive) | –
39 | Cn1nccc1NS(=O)(=O)c1ccc(F)cc1 | -10.2% (inactive) | –
40 | COc1ccccc1-n1ccnc(SCC(=O)NC2CCCCC2)c1=O | -12.4% (inactive) | –
41 | CS(=O)(=O)NCc1ccc(C(=O)NCc2ccccc2)cc1 | 1.67% (inactive) | –
42 | CCCS(=O)(=O)N1CCN=C1SCc1cccc(F)c1 | -15.9% (inactive) | –
43 | Cc1c(CN2CCC(n3nccc3NC(=O)CCc3ccccc3)CC2)cnn1C | -5.6% (inactive) | –
44 | Cc1nc(-c2ccc(F)cc2)c(CC(=O)N2CCN(S(=O)(=O)c3ccc(F)cc3)CC2)s1 | – | 13.1 µM (active)
45 | CCC(C(=O)NCc1cccnc1)n1nc(C)c2sc3ccccc3c2c1=O (stereo not drawn) | 54.4% (inactive) | –
46 | O=C(c1ccc(Cl)cc1)N1N=C(c2ccccn2)CC1(O)C(F)(F)F (stereo not drawn) | – | 6.57 µM (active)

Row | Structure (SMILES) | activity change, negative = inhibition | Potency
47 | COc1ccc(CCNS(=O)(=O)c2ccc(F)cc2)cc1OC | 4.43% (inactive) | –
48 | CCOC(=O)c1c(S(=O)(=O)NCC(=O)Nc2ccc(C)cc2)c(C)n(C)c1C | -14.5% (inactive) | –
49 | CCOC(=O)N1CCN(C(=O)C2CCN(S(=O)(=O)c3cc(Cl)ccc3OCC)CC2)CC1 | 38.7% (inactive) | –
50 | COc1ccccc1N(C)C(=O)c1cc(S(=O)(=O)N2CCc3ccccc32)cn1C | 0.199% (inactive) | –
51 | CC(Oc1ccc(F)cc1)C(=O)N1CCN(c2ncccn2)CC1 (stereo not drawn) | 7.12% (inactive) | –
52 | CN(C)CCNC(=O)c1[nH]nc2c1CCc1ccccc1-2 | -2.24% (inactive) | –
53 | Cc1c(C)n(Cc2ccc(Cl)cc2)c2ccc(C(=O)NCCCN3CCOCC3)cc12 | -20% (inactive) | –
54 | O=S(=O)(c1ccc(Cl)s1)N1CCC2(CC1)OCCO2 | -6% (inactive) | –
55 | COc1ccc(CCNc2ncnc3c2nnn3Cc2ccccc2)cc1 | – | 2.94 µM (active)
56 | CCC(C)(C)NC(=O)CN(C(=O)CCC(=O)Nc1nccs1)c1ccc2c(c1)OCO2 | -16.6% (inactive) | –
57 | CCOc1ccc(CN(C)C(=O)c2ccc(=O)[nH]c2)cc1 | -5.36% (inactive) | –
58 | O=C(N/N=C/c1cccc(Br)c1)c1ccc(N2CCCC2=O)cc1 | 11.4% (inactive) | –
59 | CC(C)Oc1ccc(C(CC(=O)N2CCOCC2)C(C)C)cc1 (stereo not drawn) | 4.98% (inactive) | –
60 | C=CCc1cccc(/C=N/NC(=O)COc2ccc(-n3cnnn3)cc2)c1O | -7.84% (inactive) | –
61 | CCOC(=O)c1cc(NC(=O)c2cccnc2)cc(C(=O)OCC)c1 | -1.24% (inactive) | –
62 | CCN(CC(=O)Nc1c(F)cccc1F)C(=O)c1cnc(C)cn1 | 26.6% (inactive) | –
63 | CCOc1ccc(N(CC(=O)Nc2cccc(OC)c2)S(C)(=O)=O)cc1 | -19.7% (inactive) | –
64 | Cc1ccc(Cl)cc1NC(=S)N(CCN(C)C)Cc1cccs1 | 42.5% (inactive) | –
65 | COc1ccc(NC(=O)NCc2ccc3c(c2)OCO3)c(OC)c1 | 83.2% (inactive) | –
66 | COC(=O)c1ccc(C(=O)OC)c(NC(=S)N2CCCCC2)c1 | 2.35% (inactive) | –
67 | O=C(COc1ccccc1)Nc1nonc1NC(=O)COc1ccccc1 | -1.51% (inactive) | –
68 | CCN(CCO)C(=S)Nc1cc(C(=O)OC)ccc1C(=O)OC | 36.6% (inactive) | –
